{
  "source": "PubChem BioAssay (NCI)",
  "note": "About 83,000 compounds went through this panel and 20% of them were active in at least one assay; those are over-represented in the sample as a whole.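 Interpretation: 100, growth as untreated; towards 0, rising growth inhibition; 0, no net growth; 0 to -100, cell death. Compounds scoring below 10 were considered active.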 A number with no mark means an inactive call. Activity calls are given as the source filed them.",
  "data": [
    {"tested_on": "UACC-257 melanoma", "assay": "NCI-60 one-dose screen, 48 h (100 = growth as untreated, 0 = no growth, -100 = all killed)", "conditions": "10 µM unless noted", "values": [
      {"smiles": "O=NN1CCCc2cccc(O)c21", "growth": "57.4%"},
      {"smiles": "Fc1ccc2c(c1)c(-c1nc(-c3c[nH]c4ncccc34)cs1)cn2CCN1CCOCC1", "growth": "97.2%"},
      {"smiles": "CC(=O)Nc1nc2c(s1)CC[C@@]1(C)C2=CC[C@H]2[C@@H]3CC[C@H](O)[C@@]3(C)CC[C@@H]21", "growth": "82%"},
      {"smiles": "CN(C)CC(C(=O)Cc1ccccc1)c1ccccc1", "note": "(stereo unspecified)", "growth": "5.79% (active)"},
      {"smiles": "CCOC(=O)[C@@H](C)C[C@H](Cc1ccccc1)NC(=O)c1csc([C@@H](C[C@H](C(C)C)N(C)C(=O)[C@H](CCC(C)C)NC(=O)[C@H]2CCCCN2C)OC(C)=O)n1", "growth": "46.9%"},
      {"smiles": "CCCCCCCCCCCCCCCCCC1OC[C@H](COC(=O)O[C@@H](C(=O)O[C@H]2C[C@@]3(O)[C@@H](OC(=O)c4ccccc4)[C@@H]4[C@]5(OC(C)=O)CO[C@@H]5C[C@H](O)[C@@]4(C)C(=O)[C@H](OC(C)=O)C(=C2C)C3(C)C)[C@@H](NC(=O)c2ccccc2)c2ccccc2)O1", "note": "(stereo partly specified)", "growth": "72.2%"},
      {"smiles": "c1cnc2[nH]cc(-c3csc(-c4cn(CCCCN5CCCCC5)c5ccccc45)n3)c2c1", "growth": "112%"},
      {"smiles": "C=C1C[C@](OC)([C@H](O)C(=O)N[C@@H](OC)[C@@H]2C[C@@H](O)C(C)(C)[C@@H](C[C@@H](COC)OC)O2)O[C@H](C)[C@@H]1C", "growth": "-53.4% (active)"},
      {"smiles": "O=C(Nc1ccc(O)cc1)C(Cl)(Cl)Cl", "growth": "90.2%"},
      {"smiles": "Cc1c(NS(=O)(=O)c2ccccc2)ccc([N+](=O)[O-])c1Cl", "growth": "59.5%"},
      {"smiles": "CCCCN1CCCC[C@@H]1C(=O)N[C@H](C(=O)N(C)[C@H](C[C@@H](OC(C)=O)c1nc(C(=O)NC2CCC(C(=O)OC)CC2)cs1)C(C)C)C(C)C", "note": "(stereo partly specified)", "growth": "59.4%"},
      {"smiles": "Cn1cc(-c2csc(-c3cn(CCCCN4CCCCC4)c4ccc(F)cc34)n2)c2cccnc21", "growth": "-42.6% (active)"},
      {"smiles": "CC1=C(CN)C2=C(C)C3(CC3)[C@@](C)(O)C(=O)C2=C1", "growth": "87.2%"},
      {"smiles": "CC(=O)O[C@H]1C(=O)[C@@]2(C)[C@H]([C@H](OC(=O)c3ccccc3)[C@]3(O)C[C@H](OC(=O)[C@H](OC(=O)OC[C@H]4COC(C)(C)O4)[C@@H](NC(=O)c4ccccc4)c4ccccc4)C(C)=C1C3(C)C)[C@]1(OC(C)=O)CO[C@@H]1C[C@@H]2O", "growth": "48.3%"},
      {"smiles": "Cn1cc(-c2csc(-c3cn(CCN4CCOCC4)c4ccc(F)cc34)n2)c2cccnc21", "growth": "71%"},
      {"smiles": "Brc1ccc2c(c1)c(-c1nc(-c3c[nH]c4ncccc34)cs1)cn2CCN1CCOCC1", "growth": "99.7%"},
      {"smiles": "COC(=O)[C@@H](C)C[C@H](Cc1ccccc1)NC(=O)c1csc([C@@H](C[C@H](C(C)C)N(C)C(=O)[C@@H](NC(=O)[C@H]2CCCCN2C)C2CCCCC2)OC(C)=O)n1", "growth": "48%"},
      {"smiles": "CC(=O)OC1CCC2(C)C(CCC3C2CC(=O)C2(C)C3CC(Sc3ccc(N(CCCl)CCCl)cc3)C2C(C)=O)C1", "note": "(stereo unspecified)", "growth": "90.3%"},
      {"smiles": "COc1ccc(S(=O)(=O)N(Cc2ccc3c(c2)C=CC(C)(C)O3)c2ccccc2)cc1OC", "growth": "61.9%"},
      {"smiles": "CC[C@H](C)[C@H](NC(=O)[C@H]1CCCCN1C)C(=O)N(C)[C@H](CC(=O)c1nc(C(=O)N[C@@H](Cc2ccccc2)C[C@H](C)C(=O)O)cs1)C(C)C", "growth": "74%"},
      {"smiles": "COC(=O)[C@@H](C)C[C@H](Cc1ccccc1)NC(=O)c1csc([C@@H](C[C@H](C(C)C)N(C)C(=O)[C@@H](NC(=O)C23CC(NC(C)=O)(C2)C3)C2CC2)OC(C)=O)n1", "growth": "46.2%"},
      {"smiles": "O=C1CC2(CC3(Cl)C(Cl)=C(Cl)C2(Cl)C3(Cl)Cl)C(=O)O1", "note": "(stereo unspecified)", "growth": "107%"},
      {"smiles": "C[n+]1c(/C=C/c2ccc(N(CCCl)CCCl)cc2)sc2ccccc21", "growth": "64.7%"},
      {"smiles": "CC[C@H](C)[C@H](NC(=O)NC(C)(C)C)C(=O)N(C)[C@H](C[C@@H](OC(C)=O)c1nc(C(=O)N[C@@H](Cc2ccccc2)C[C@H](C)C(=O)OC)cs1)C(C)C", "growth": "43.8%"},
      {"smiles": "CCCCCCCC[N+](C)(CCCCCCCC)CCCCCCCC", "growth": "-95.2% (active)"},
      {"smiles": "CC(=O)O[C@H]1C(=O)[C@@]2(C)[C@H]([C@H](OC(=O)c3ccccc3)[C@]3(O)C[C@H](OC(=O)[C@H](OC(=O)OC[C@@H]4COC(C)(C)O4)[C@@H](NC(=O)c4ccccc4)c4ccccc4)C(C)=C1C3(C)C)[C@]1(OC(C)=O)CO[C@@H]1C[C@@H]2O", "growth": "50.1%"}
    ]}
  ]
}
